Reference: PubChem BioAssay AID1159580 (chemical genetic matrix, 2015)
Hit rate of the full screen: of about 5,500 compounds, about 2,000 (36%) were called active. About 18% were inconclusive and are not listed. Rule as the data show it: active = normalized growth mostly below about 0.91 (no sharp cut-off); inconclusive = no clear call, values can overlap the other calls; inactive = mostly above about 0.92. This is one part of the list.

Assay: chemical genetic growth profiling, strain panel (AID 1159580);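 also: tested at 20 µM; growth read once vehicle control cultures reached saturation at 30 °C; 1 = growth at the plate median or of vehicle wells; lower values mean less growth of the strain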
Conditions: S. cerevisiae deletion strains, growth OD

Measured: normalized growth

OCCc1ccccc1
inactive: locus YAL021C, strain ccr4, hits give low values 0.971 | locus YAL026C, strain drs2, hits give low values 0.98 | locus YAL030W, strain snc1, hits give low values 0.968 | locus YBL061C, strain skt5, hits give low values 0.985 | locus YBR009C, strain hhf1, hits give low values 0.976 | locus YBR023C, strain chs3, hits give low values 0.992 | locus YBR171W, strain sec66, hits give low values 0.968 | locus YBR231C, strain swc5, hits give low values 0.989 | locus YBR279W, strain paf1, hits give low values 0.989 | locus YCL011C, strain gbp2, hits give low values 0.989 | locus YCL016C, strain dcc1, hits give low values 0.994 | locus YCL061C, strain MRC1, hits give low values 0.994 | locus YCL069W, strain vba3, hits give low values 0.99 | locus YCR088W, strain abp1, hits give low values 0.983 | locus YDL005C, strain med2, hits give low values 0.989 | locus YDL040C, strain nat1, hits give low values 0.999 | locus YDR001C, strain nth1, hits give low values 0.974 | locus YDR069C, strain doa4, hits give low values 0.981 | locus YDR137W, strain rgp1, hits give low values 0.948 | locus YDR159W, strain sac3, hits give low values 0.98 | locus YDR195W, strain ref2 0.947 | locus YDR297W, strain sur2, hits give low values 0.984 | locus YDR334W, strain swr1, hits give low values 0.94 | locus YDR335W, strain msn5, hits give low values 0.982 | locus YDR392W, strain spt3, hits give low values 0.999 | locus YEL003W, strain gim4, hits give low values 0.981 | locus YEL037C, strain rad23, hits give low values 0.986 | locus YEL061C, strain CIN8 (second series), hits give low values 0.977 | locus YER015W, strain faa2, hits give low values 0.987 | locus YER016W, strain bim1, hits give low values 0.99 | locus YER111C, strain swi4, hits give low values 0.982 | locus YER155C, strain BEM2 (second series), hits give low values 0.975 | locus YFR010W, strain ubp6, hits give low values 0.973 | locus YGL167C, strain pmr1, hits give low values 0.99 | locus YGL173C, strain kem1, hits give low values 0.957 | locus YGL227W, strain vid30, hits give low values 0.971 | locus YGL240W, strain doc1, hits give low values 0.977 | locus YGL253W, strain hxk2, hits give low values 0.986 | locus YHR013C, strain ard1, hits give low values 0.99 | locus YHR027C, strain rpn1, hits give low values 0.961 | locus YHR030C, strain SLT2, hits give low values 0.97 | locus YHR079C, strain IRE1, hits give low values 0.951 | locus YHR142W, strain chs7, hits give low values 0.972 | locus YJL092W, strain hpr5, hits give low values 0.988 | locus YJL095W, strain BCK1 (second series), hits give low values 0.986 | locus YJL095W, strain BCK1, hits give low values 1.02 | locus YJL115W, strain asf1, hits give low values 0.976 | locus YJL129C, strain trk1, hits give low values 1.03 | locus YJL154C, strain vps35, hits give low values 0.969 | locus YJL164C, strain tpk1, hits give low values 1 | locus YJL166W, strain qcr8, hits give low values 0.989 | locus YJL187C, strain SWE1, hits give low values 0.987 | locus YJR066W, strain TOR1, hits give low values 0.952 | locus YKL160W, strain elf1, hits give low values 0.996 | locus YKR026C, strain gcn3, hits give low values 0.983 | locus YKR091W, strain srl3, hits give low values 0.994 | locus YLL001W, strain dnm1, hits give low values 0.999 | locus YLL026W, hits give low values 0.97 | locus YLL041C, strain sdh2, hits give low values 0.984 | locus YLR027C, strain aat2, hits give low values 0.965 | locus YLR113W, strain HOG1, hits give low values 1.01 | locus YLR221C, strain rsa3, hits give low values 0.982 | locus YLR258W, strain gsy2, hits give low values 0.992 | locus YLR262C, strain YPT6 (second series), hits give low values 0.961 | locus YLR320W, strain mms22, hits give low values 0.987 | locus YLR342W, strain FKS1, hits give low values 0.988 | locus YLR357W, strain rsc2, hits give low values 1 | locus YLR370C, strain arc18, hits give low values 0.988 | locus YLR384C, strain iki3, hits give low values 0.979 | locus YML120C, strain ndi1, hits give low values 0.995 | locus YMR058W, strain fet3, hits give low values 0.98 | locus YMR125W, strain sto1, hits give low values 0.982 | locus YMR129W, hits give low values 0.99 | locus YMR205C, strain PFK2, hits give low values 0.963 | locus YMR231W, strain pep5, hits give low values 0.99 | locus YNL071W, strain lat1, hits give low values 0.986 | locus YNL183C, strain NPR1, hits give low values 0.958 | locus YNL209W, strain ssb2, hits give low values 0.988 | locus YNL248C, strain rpa49, hits give low values 0.994 | locus YNL322C, strain KRE1 (second series), hits give low values 0.988 | locus YNR049C, strain mso1, hits give low values 0.975 | locus YOR001W, strain rrp6, hits give low values 0.993 | locus YOR070C, strain gyp1, hits give low values 0.986 | locus YOR080W, strain dia2, hits give low values 0.996 | locus YOR083W, strain WHI5, hits give low values 0.995 | locus YOR106W, strain vam3, hits give low values 0.976 | locus YOR231W, strain MKK1, hits give low values 0.973 | locus YOR265W, strain rbl2, hits give low values 1 | locus YOR270C, strain vph1, hits give low values 0.949 | locus YOR290C, strain snf2, hits give low values 0.986 | locus YPL051W, strain arl3, hits give low values 0.995 | locus YPL078C, strain atp4, hits give low values 0.976 | locus YPL106C, strain sse1, hits give low values 0.916 | locus YPL240C, strain hsp82, hits give low values 0.997 | locus YPL256C, strain CLN2, hits give low values 0.981
